From PubChem BioAssay (EPA / NIEHS)
Values joined by “and” are separate entries in the source; they are usually repeats but may differ in a detail not shown here. Identical values can stand only once. Records with an inconclusive call do not appear. Where a structure was tested more than once in an assay, its records may differ in their call. Active and inactive are the calls of the source. Rule for the calls: active = hit-call score of the fitted dose curve at least 0.9, where 1 is the maximum; inconclusive = response in the unintended direction; inactive = score below 0.9.

The compounds below were run against Nuclear receptor subfamily 1 group I member 2 (Homo sapiens) (UniProt O75469) (assay: ATG_PXR_TRANS: Attagene TRANS-FACTORIAL HepG2 Assay for human Pregnane X Receptor (PXR) (AID 2283008)).
Sequence of Nuclear receptor subfamily 1 group I member 2 (Homo sapiens) (O75469 whole entry, looked up): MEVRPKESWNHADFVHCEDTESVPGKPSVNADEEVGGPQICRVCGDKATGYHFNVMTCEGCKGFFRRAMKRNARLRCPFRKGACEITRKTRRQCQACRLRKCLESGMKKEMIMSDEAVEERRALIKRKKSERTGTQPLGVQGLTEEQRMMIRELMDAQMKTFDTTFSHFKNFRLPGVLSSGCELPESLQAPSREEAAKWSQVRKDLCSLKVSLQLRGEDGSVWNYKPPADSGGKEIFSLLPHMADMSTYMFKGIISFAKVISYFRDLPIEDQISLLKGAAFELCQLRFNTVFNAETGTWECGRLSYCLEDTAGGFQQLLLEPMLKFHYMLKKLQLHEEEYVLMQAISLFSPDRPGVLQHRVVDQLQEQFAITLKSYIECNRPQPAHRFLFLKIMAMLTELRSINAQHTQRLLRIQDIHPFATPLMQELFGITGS
Method: ATG_TRANS is a cell-based, multiplexed-readout assay that uses HepG2, a human liver cell line, with measurements taken at 24 hours after chemical dosing in a 24-well plate.ATG_PXR_TRANS is one of 30 assay component(s) measured or calculated from the ATG_TRANS assay. It is designed to make measurements of mRNA induction, a form of inducible reporter, as detected with fluorescence intensity signals by Reverse transcription polymerase chain reaction (RT-PCR) and Capillary electrophoresis technology.Data from the assay component ATG_PXR_TRANS was analyzed into 1 assay endpoint. This assay endpoint, ATG_PXR_TRANS, was analyzed in the positive analysis fitting direction relative to DMSO as the negative control and baseline of activity. Using a type of inducible reporter, measures of mRNA for gain-of-signal activity can be used to understand the reporter gene at the transcription factor-level as they relate to the gene NR1I2. Furthermore, this assay endpoint can be referred to as a primary readout, because this assay has produced multiple assay endpoints where this one serves a reporter gene function. To generalize the intended target to other relatable targets, this assay endpoint is annotated to the nuclear receptor intended target family, where the subfamily is non-steroidal.
Human liver HepG2 cells are transiently transfected with multiple reporter transcription units (MRTUs) in 6-well plates using FuGene 6 reagent (Roche; 3 ml FuGene/1 mg DNA). The MRTU constructs are regulated by a cis-regulating element (promoter). […] A major difference between the CIS and TRANS system is that in CIS activities of endogenous TFs are measured, whereas the TRANS assay evaluates changes in activities of exogenous, chimeric NR-Gal4 proteins. […] At the end of 24 hour incubation, total RNA was isolated using TriZol reagent (Invitrogen). The isolated RNA is then reverse-transcribed using oligo(dT) primer and Mo-MLV reverse transcriptase (Invitrogen) with DNAse I (Ambion) treatment for 30 min. The one-tenth of the produced cDNA was amplified by PCR using Taq DNA polymerase (Invitrogen) and two reporter sequence-specific primers. The PCR products were fluorescently labeled by primer extension with 6-arboxyfluorescein (6-FAM) 5'-labeled reporter sequence-specific primer (2 min at 95 C, 20 s at 68 C and 10 min at 72 C) and these products were digested with 5U of HpaI (New England Biolabs) for 2h at 37 C. The fragments were purified using Qiaquick PCR columns (Qiagen), analyzed on an ABI 3130xL genetic analyzer (Applied Biosystems) with peak positions identified by using a set of X-rhodamine (ROX)-labeled MapMarker1000 molecular weight standards (BioVentures). The raw capillary electrophoresis data was processed using Attagraph software (Attagene).

Compound	outcome	AC50
CC(C)(C)OOC(C)(C)CCC(C)(C)OOC(C)(C)C	inactive	–
CN(C)c1ccc(C(=O)c2ccc(N(C)C)cc2)cc1	inactive	–
COP(=S)(OC)SCN1C(=O)c2ccccc2C1=O	inactive	–
O=C(Nc1ccccc1)c1ccccc1I	–	10.6 µM (active)
CO[C@@H]1[C@H](OC(=O)NC(=O)CCl)CC[C@]2(CO2)[C@H]1[C@@]1(C)O[C@@H]1CC=C(C)C	inactive	–
C=CCc1ccc2c(c1)OCO2	inactive	–
O=P(OCCCl)(OCCCl)OCCCl	inactive	–
CCCCCCCCCCCCCN1CC(C)OC(C)C1 (stereo not given)	–	26.2 µM (active)
Nc1ccc(Cl)cc1N	inactive	–
Nc1ccc([N+](=O)[O-])cc1	inactive	–
COC(=O)Nc1nc2ccccc2[nH]1	inactive	–
CCNS(=O)(=O)C(F)(F)C(F)(F)C(F)(F)C(F)(F)C(F)(F)C(F)(F)C(F)(F)C(F)(F)F	inactive	12.7 µM (active) and 9.73 µM (active)
[O-][Cl+]O	inactive	–
CCCCOC(=O)c1ccccc1C(=O)OCc1ccccc1	inactive	–
CS(=O)(=O)NC(=O)c1cc(Oc2ccc(C(F)(F)F)cc2Cl)ccc1[N+](=O)[O-]	–	7.65 µM (active)
ClC1=C(Cl)C2(Cl)C3C(Cl)C=CC3C1(Cl)C2(Cl)Cl (stereo not given)	inactive	–
ClCCOCCCl	inactive	–
Oc1ccc2ccc3cccc4ccc1c2c34	–	33.4 µM (active)
Nc1ccc(N=Nc2ccccc2)cc1	inactive	–
Cn1cc(-c2ccccc2)c(=O)c(-c2cccc(C(F)(F)F)c2)c1	–	4.04 µM (active)

Compound	outcome	AC50
CNC(=O)Oc1cccc2c1OC(C)(C)C2	inactive	–
CC(C)(O)c1cnn2c(-c3ccc(F)c(-c4c(F)cccc4C#N)c3)cnc2n1	–	0.0774 µM (active)
CCCSC(=O)N(CCC)CCC	inactive	–
CN(C)[C@@H]1C(=O)C(C(N)=O)=C(O)[C@@]2(O)C(=O)C3=C(O)c4c(O)cccc4[C@@](C)(O)[C@H]3C[C@@H]12	inactive	–
O=C(O)C1C2CCC(O2)C1C(=O)O (stereo not given)	inactive	–
Cc1cc(N=Nc2ccccc2C)ccc1N	–	20.7 µM (active)
CC(O)CCO (stereo not given)	–	24.1 µM (active)
Cc1ccc([N+](=O)[O-])cc1	inactive	–
N#CC(Br)Br	inactive	–
[Cl-].[Cl-].[Hg+2]	inactive	–
CCCCCOC(=O)c1ccccc1C(=O)OCCCCC	–	27.9 µM (active)
CCCCC(CC)COC(=O)c1ccc(C(=O)OCC(CC)CCCC)c(C(=O)OCC(CC)CCCC)c1 (stereo not given)	inactive	–
CCCCCCCCn1sccc1=O	–	10.7 µM (active)
CCC(C)c1ccc(O)cc1 (stereo not given)	inactive	–
CCC12COCN1COC2	inactive	–
Cc1ccc(N)c(N)c1	inactive	–
CC(C)(OOC(C)(C)c1ccccc1)c1ccccc1	–	7.09 µM (active)
O=C(N[C@H](c1ccccc1)[C@@H]1CN2CCC1CC2)c1c(Cl)ccc(C(F)(F)F)c1Cl	–	0.226 µM (active)
Brc1ccc(Oc2ccccc2)cc1	inactive	–
